# Experimental data from the supplement of paper PMC12282887.
# ± gives the standard deviation of the averaged measurements.
# Legend:
# Test in all cases: promoter activity interaction Z-score (Lux/OD deviation from empty-vector control); higher = stronger promoter induction by the compound
# [1] = tested on: E. coli BW25113 robp lux reporter
# How it was run: (§1)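 In 384-well plates, 40 µl LB Lennox cultures of E. coli BW25113 with low-copy luxCDABE promoter reporters grew at 37°C. Optical density at 600 nm and light output were recorded every 30 min for 12 h, with windows of 0–8 h for wild type and 1–9 h for deletion strains, and wells under 10% of the median growth value were left out. Each value is a Z-transformed residual of growth-normalised luminescence fitted against a control.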
# [2] = tested on: E. coli BW25113 soxSp lux reporter
# How it was run: as §1
# [3] = tested on: E. coli BW25113 tolCp lux reporter
# How it was run: as §1
# [4] = tested on: E. coli BW25113 acrABp lux reporter
# How it was run: as §1
# [5] = tested on: E. coli BW25113 micFp lux reporter
# How it was run: as §1
# [6] = tested on: E. coli BW25113 ompFp lux reporter
# How it was run: as §1
# [7] = 324.4 µg/ml, genetic background: wild type
# [8] = 324.4 µg/ml, genetic background: ΔmarA
# [9] = 324.4 µg/ml, genetic background: Δrob
# [10] = 324.4 µg/ml, genetic background: ΔsoxS
# [11] = 40.6 µg/ml, genetic background: wild type
# [12] = 40.6 µg/ml, genetic background: ΔmarA
# [13] = 40.6 µg/ml, genetic background: Δrob
# [14] = 40.6 µg/ml, genetic background: ΔsoxS
# [15] = 81.1 µg/ml, genetic background: wild type
# [16] = 81.1 µg/ml, genetic background: ΔmarA
# [17] = 81.1 µg/ml, genetic background: Δrob
# [18] = 81.1 µg/ml, genetic background: ΔsoxS
# [19] = 162.2 µg/ml, genetic background: wild type
# [20] = 162.2 µg/ml, genetic background: ΔmarA
# [21] = 162.2 µg/ml, genetic background: Δrob
# [22] = 162.2 µg/ml, genetic background: ΔsoxS
# [23] = 0.53 µg/ml, genetic background: wild type
# [24] = 0.53 µg/ml, genetic background: ΔmarA
# [25] = 0.53 µg/ml, genetic background: Δrob
# [26] = 0.53 µg/ml, genetic background: ΔsoxS
# [27] = 1.1 µg/ml, genetic background: wild type
# [28] = 1.1 µg/ml, genetic background: ΔmarA
# [29] = 1.1 µg/ml, genetic background: Δrob
# [30] = 1.1 µg/ml, genetic background: ΔsoxS
# [31] = 2.1 µg/ml, genetic background: wild type
# [32] = 2.1 µg/ml, genetic background: ΔmarA
# [33] = 2.1 µg/ml, genetic background: Δrob
# [34] = 2.1 µg/ml, genetic background: ΔsoxS
# [35] = 4.2 µg/ml, genetic background: wild type
# [36] = 4.2 µg/ml, genetic background: ΔmarA
# [37] = 4.2 µg/ml, genetic background: Δrob
# [38] = 4.2 µg/ml, genetic background: ΔsoxS
smiles,measurement,setting,value
C=C[C@H]1CN2CC[C@H]1C[C@H]2[C@H](O)c1ccnc2ccc(OC)cc12 [Quinine],promoter activity interaction Z-score,[1]; [7],-0.236 ± 0.25
same,promoter activity interaction Z-score,[1]; [8],0.371 ± 0.84
same,promoter activity interaction Z-score,[1]; [9],0.206 ± 0.3
same,promoter activity interaction Z-score,[1]; [10],-0.277 ± 1.1
same,promoter activity interaction Z-score,[2]; [11],-0.2102 ± 0.00085
same,promoter activity interaction Z-score,[2]; [12],-0.278 ± 0.015
same,promoter activity interaction Z-score,[2]; [13],-0.273 ± 0.13
same,promoter activity interaction Z-score,[2]; [14],-0.121 ± 0.17
same,promoter activity interaction Z-score,[2]; [15],-0.286 ± 0.043
same,promoter activity interaction Z-score,[2]; [16],-0.134 ± 0.031
same,promoter activity interaction Z-score,[2]; [17],-0.188 ± 0.032
same,promoter activity interaction Z-score,[2]; [18],-0.041 ± 0.2
same,promoter activity interaction Z-score,[2]; [19],-0.297 ± 0.031
same,promoter activity interaction Z-score,[2]; [20],-0.177 ± 0.0058
same,promoter activity interaction Z-score,[2]; [21],0.0402 ± 0.16
same,promoter activity interaction Z-score,[2]; [22],-0.15 ± 0.37
same,promoter activity interaction Z-score,[2]; [7],-0.241 ± 0.021
same,promoter activity interaction Z-score,[2]; [8],-0.171 ± 0.066
same,promoter activity interaction Z-score,[2]; [9],-0.243 ± 0.11
same,promoter activity interaction Z-score,[2]; [10],-0.272 ± 0.35
same,promoter activity interaction Z-score,[3]; [11],-0.906 ± 1
same,promoter activity interaction Z-score,[3]; [12],-0.418 ± 0.34
same,promoter activity interaction Z-score,[3]; [13],0.214 ± 1.5
same,promoter activity interaction Z-score,[3]; [14],-0.701 ± 0.52
same,promoter activity interaction Z-score,[3]; [15],-0.18 ± 0.28
same,promoter activity interaction Z-score,[3]; [16],0.28 ± 0.4
same,promoter activity interaction Z-score,[3]; [17],-0.738 ± 0.76
same,promoter activity interaction Z-score,[3]; [18],-0.512 ± 0.23
same,promoter activity interaction Z-score,[3]; [19],-0.157 ± 0.39
same,promoter activity interaction Z-score,[3]; [20],0.0619 ± 0.15
same,promoter activity interaction Z-score,[3]; [21],-0.0757 ± 0.051
same,promoter activity interaction Z-score,[3]; [22],-0.611 ± 1.3
same,promoter activity interaction Z-score,[3]; [7],-0.913 ± 0.14
same,promoter activity interaction Z-score,[3]; [8],0.586 ± 1.1
same,promoter activity interaction Z-score,[3]; [9],-0.0963 ± 1.2
same,promoter activity interaction Z-score,[3]; [10],0.127 ± 0.016
Cc1onc(-c2ccccc2)c1C(=O)N[C@@H]1C(=O)N2[C@@H]1SC(C)(C)[C@@H]2C(=O)O [Oxacillin],promoter activity interaction Z-score,[4]; [23],0.053 ± 0.18
same,promoter activity interaction Z-score,[4]; [24],-0.268 ± 0.44
same,promoter activity interaction Z-score,[4]; [25],-0.0793 ± 0.23
same,promoter activity interaction Z-score,[4]; [26],-0.33 ± 0.59
same,promoter activity interaction Z-score,[4]; [27],0.196 ± 0.12
same,promoter activity interaction Z-score,[4]; [28],1.12 ± 0.86
same,promoter activity interaction Z-score,[4]; [29],0.498 ± 0.18
same,promoter activity interaction Z-score,[4]; [30],-0.172 ± 0.078
same,promoter activity interaction Z-score,[4]; [31],0.0571 ± 0.33
same,promoter activity interaction Z-score,[4]; [32],0.268 ± 0.39
same,promoter activity interaction Z-score,[4]; [33],-0.074 ± 0.13
same,promoter activity interaction Z-score,[4]; [34],0.181 ± 0.15
same,promoter activity interaction Z-score,[4]; [35],0.273 ± 0.22
same,promoter activity interaction Z-score,[4]; [36],0.585 ± 0.21
same,promoter activity interaction Z-score,[4]; [37],0.529 ± 0.22
same,promoter activity interaction Z-score,[4]; [38],0.643 ± 0.31
same,promoter activity interaction Z-score,[5]; [23],-0.0698 ± 0.15
same,promoter activity interaction Z-score,[5]; [24],-0.00609 ± 0.034
same,promoter activity interaction Z-score,[5]; [25],0.0977 ± 0.018
same,promoter activity interaction Z-score,[5]; [26],-0.311 ± 0.1
same,promoter activity interaction Z-score,[5]; [27],0.087 ± 0.12
same,promoter activity interaction Z-score,[5]; [28],0.0472 ± 0.028
same,promoter activity interaction Z-score,[5]; [29],-0.0746 ± 0.027
same,promoter activity interaction Z-score,[5]; [30],-0.46 ± 0.051
same,promoter activity interaction Z-score,[5]; [31],-0.222 ± 0.18
same,promoter activity interaction Z-score,[5]; [32],-0.0625 ± 0.059
same,promoter activity interaction Z-score,[5]; [33],-0.00193 ± 0.23
same,promoter activity interaction Z-score,[5]; [34],-0.245 ± 0.077
same,promoter activity interaction Z-score,[5]; [35],-0.192 ± 0.041
same,promoter activity interaction Z-score,[5]; [36],-0.163 ± 0.035
same,promoter activity interaction Z-score,[5]; [37],-0.112 ± 0.052
same,promoter activity interaction Z-score,[5]; [38],-0.2749 ± 0.002
same,promoter activity interaction Z-score,[6]; [23],0.23 ± 0.46
same,promoter activity interaction Z-score,[6]; [24],-0.204 ± 0.21
same,promoter activity interaction Z-score,[6]; [25],0.703 ± 0.91
same,promoter activity interaction Z-score,[6]; [26],0.0892 ± 0.53
same,promoter activity interaction Z-score,[6]; [27],0.678 ± 0.061
same,promoter activity interaction Z-score,[6]; [28],0.797 ± 0.28
same,promoter activity interaction Z-score,[6]; [29],1.14 ± 0.72
same,promoter activity interaction Z-score,[6]; [30],-0.107 ± 0.53
same,promoter activity interaction Z-score,[6]; [31],0.461 ± 0.27
same,promoter activity interaction Z-score,[6]; [32],0.0383 ± 0.29
same,promoter activity interaction Z-score,[6]; [33],0.0292 ± 0.36
same,promoter activity interaction Z-score,[6]; [34],0.0474 ± 0.046
same,promoter activity interaction Z-score,[6]; [35],1.42 ± 0.14
same,promoter activity interaction Z-score,[6]; [36],1.05 ± 0.48
same,promoter activity interaction Z-score,[6]; [37],0.898 ± 0.69
same,promoter activity interaction Z-score,[6]; [38],0.846 ± 0.19
same,promoter activity interaction Z-score,[1]; [23],0.088 ± 0.58
same,promoter activity interaction Z-score,[1]; [24],-0.319 ± 0.36
same,promoter activity interaction Z-score,[1]; [25],0.652 ± 0.036
same,promoter activity interaction Z-score,[1]; [26],0.106 ± 0.47
same,promoter activity interaction Z-score,[1]; [27],0.612 ± 0.26
same,promoter activity interaction Z-score,[1]; [28],0.925 ± 0.46
same,promoter activity interaction Z-score,[1]; [29],0.609 ± 0.17
same,promoter activity interaction Z-score,[1]; [30],0.778 ± 0.55
same,promoter activity interaction Z-score,[1]; [31],0.467 ± 0.023
same,promoter activity interaction Z-score,[1]; [32],-0.206 ± 0.25
same,promoter activity interaction Z-score,[1]; [33],0.275 ± 0.38
same,promoter activity interaction Z-score,[1]; [34],0.757 ± 0.4
same,promoter activity interaction Z-score,[1]; [35],0.385 ± 0.34
same,promoter activity interaction Z-score,[1]; [36],1.01 ± 0.081
same,promoter activity interaction Z-score,[1]; [37],0.222 ± 0.11
same,promoter activity interaction Z-score,[1]; [38],1.08 ± 0.62
same,promoter activity interaction Z-score,[2]; [23],-0.0338 ± 0.24
same,promoter activity interaction Z-score,[2]; [24],-0.139 ± 0.028
same,promoter activity interaction Z-score,[2]; [25],-0.137 ± 0.026
same,promoter activity interaction Z-score,[2]; [26],0.0469 ± 0.46
same,promoter activity interaction Z-score,[2]; [27],0.0426 ± 0.12
same,promoter activity interaction Z-score,[2]; [28],0.0745 ± 0.03
same,promoter activity interaction Z-score,[2]; [29],-0.157 ± 0.17
same,promoter activity interaction Z-score,[2]; [30],-0.0373 ± 0.73
same,promoter activity interaction Z-score,[2]; [31],0.0115 ± 0.12
same,promoter activity interaction Z-score,[2]; [32],-0.148 ± 0.13
same,promoter activity interaction Z-score,[2]; [33],-0.0916 ± 0.13
same,promoter activity interaction Z-score,[2]; [34],0.0598 ± 0.27
same,promoter activity interaction Z-score,[2]; [35],-0.0461 ± 0.098
same,promoter activity interaction Z-score,[2]; [36],-0.0772 ± 0.096
same,promoter activity interaction Z-score,[2]; [37],-0.0369 ± 0.08
same,promoter activity interaction Z-score,[2]; [38],0.0279 ± 0.51
same,promoter activity interaction Z-score,[3]; [23],-0.367 ± 0.24
same,promoter activity interaction Z-score,[3]; [24],-0.79 ± 0.24
same,promoter activity interaction Z-score,[3]; [25],-0.414 ± 0.28
same,promoter activity interaction Z-score,[3]; [26],-0.864 ± 0.42
same,promoter activity interaction Z-score,[3]; [27],0.453 ± 0.31
same,promoter activity interaction Z-score,[3]; [28],0.956 ± 0.37
same,promoter activity interaction Z-score,[3]; [29],0.349 ± 0.2
same,promoter activity interaction Z-score,[3]; [30],-0.174 ± 0.0082
same,promoter activity interaction Z-score,[3]; [31],-0.798 ± 0.98
same,promoter activity interaction Z-score,[3]; [32],-0.615 ± 0.57
same,promoter activity interaction Z-score,[3]; [33],-0.016 ± 0.46
same,promoter activity interaction Z-score,[3]; [34],-0.0987 ± 0.39
same,promoter activity interaction Z-score,[3]; [35],-0.558 ± 0.11
same,promoter activity interaction Z-score,[3]; [36],-0.589 ± 0.39
same,promoter activity interaction Z-score,[3]; [37],-0.155 ± 0.7
same,promoter activity interaction Z-score,[3]; [38],-0.224 ± 1.2
